This is a sample that favours compounds with a hit; in the whole collection about 4% have one here.
ROMK mod: modulators of human ROMK potassium channel | B-score at 10 µM | 130,000 tested, 2% active | Tet-inducible ROMK, thallium flux fluorescence; actives lie on both sides | AID 1918;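 active = signal ratio slope over the read window, or its plate-corrected B-score, at least 3 SD from the plate mean, either direction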;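 note: B-score of the F/F0 ratio slope over 7 to 12 s after thallium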
KCC2 mod: modulators of human KCC2 chloride dependent transport; AID 1456; KCC2 cells, thallium flux FluoZin-2 fluorescence; B-score of Tl+ flux slope (higher = more flux/activation; lower = inhibition) at 10 µM; Q9H2X9; 190,000 tested, 2.2% active;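 active = thallium flux slope and its plate-corrected score both differing from the plate sample mean at a set confidence after two filtering rounds, in either direction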;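 note: slope of fluorescence scaled to starting intensity during 10 to 20 s after thallium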
Measles CPE: protection of cells from measles virus; Measles virus-infected cells, CPE protection, absorbance; protection (pct of control), % at 4 µM; 140,000 tested, 1.5% active; AID 841; in the data active = protection mostly above about 24%, no sharp cut-off; inactive = mostly below about 26%
HSV augment: increases HSV replication in cells; AID 1956; 220,000 tested, 0.005% active; HSV replication augmentation in cells, fold increase; maximum fold increase; in the data active = maximum fold increase above about 1.5; inconclusive = no clear call, values can overlap the other calls; tested in PC3 cells
Arbovirus inh: arbovirus infection inhibition; arbovirus infection cell-based antiviral screen; inhibition, % at 10 µM; 200,000 tested, 0.37% active; in the data active = inhibition above about 30%
KCC2 secondary: confirmation of human KCC2 transport modulators; normalised thallium flux (F/F0 slope) at 10 µM; shares compounds with KCC2 mod; 3,700 tested, 15% active; HEK293-KCC2, thallium flux, FluoZin2 fluorescence; hits give high values;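 active = thallium flux slope above the same plate's solvent-only control mean plus 3 SD; inconclusive = the two replicate wells disagree; inactive = no significant difference from solvent-only control wells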
KCC2 bumet counter: thallium flux persisting under bumetanide in KCC2 cells, counter-screen secondary assay; shares compounds with KCC2 mod; 3,700 tested, 49% active; normalized thallium flux at 10 µM; HEK293-KCC2 + bumetanide/ouabain, thallium flux FluoZin2; hits give high values; AID 1714;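 active = thallium entry rate above the same plate's blocked-transporter control wells by more than 3 SD; inconclusive = the two repeat wells disagree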;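 note: raw slope of fluorescence over initial fluorescence between 10 and 20 s after thallium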
KCC2 secondary2: KCC2 (human) modulation, second secondary assay; shares compounds with KCC2 mod; HEK293-KCC2, thallium flux FluoZin2 fluorescence; actives lie on both sides; F/F0 rise rate, 10–20 s post-thallium; normalized thallium flux at 10 µM; 3,700 tested, 23% active; AID 1715;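 active = thallium flux slope more than 3 SD above or below the plate's solvent-only control mean, mostly below; inconclusive = the two repeat wells disagreed; inactive = no significant shift from solvent-only controls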;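 note: raw slope with 0.1% DMSO as baseline and bumetanide as block control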
HEK counter1: parental HEK flux effect, counter-screen; shares compounds with KCC2 mod; HEK293 parental cells, thallium flux FluoZin2, ouabain; baseline-ratio fluorescence slope, 10–20 s after thallium; thallium flux rate (normalised fluorescence) at 10 µM; 3,700 tested, 46% active; AID 1716;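 active = thallium flux rate significantly above the same plate's solvent-only control wells, beyond their mean plus 3 SD; inconclusive = the two replicate wells gave conflicting results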
KCC2 retest ouab: confirmation of human KCC2 modulators with ouabain | raw Tl+ flux slope (below DMSO = inhibition, above = activation) at 10 µM | 3,700 tested, 48% active | AID 1717 | HEK293-KCC2, thallium flux FluoZin2 fluorescence; bidirectional: low = inhibitor, high = activator | shares compounds with KCC2 mod;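 active = thallium flux slope beyond 3 SD from same-plate DMSO control mean in most replicates, usually higher, sometimes lower; inconclusive = repeat tests gave conflicting results; inactive = no significant difference from controls in most replicates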;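 note: slope of initial-normalized fluorescence between seconds 10 and 20 after thallium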
HEK counter2: parental HEK flux effect, counter-screen 2; shares compounds with KCC2 mod; HEK293 parental, thallium flux FluoZin-2 fluorescence slope; 3,700 tested, 33% active; thallium flux slope at 10 µM;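 active = thallium flux slope above the same plate's solvent-control mean plus 3 SD in both duplicate wells; inconclusive = duplicate wells that disagreed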;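 note: run without ouabain in cells lacking the KCC2 cotransporter; slope of fluorescence scaled to its starting value between 10 and 20 s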
Numbers without * were called inactive; i = inactive; u = inconclusive; x = no result given; ! = a repeat was not active.

SMILES	ROMK mod	KCC2 mod	Measles CPE	HSV augment	Arbovirus inh	KCC2 secondary	KCC2 bumet counter	KCC2 secondary2	HEK counter1	KCC2 retest ouab	HEK counter2
O=C(NC(=S)Nc1ccccc1)c1ccc(Br)o1	x	111*	x	i	3	0.046*	0.19*	0.062*	0.1*	0.13*	0.036*
CN1C2C=C3C(C#N)=C(N)C(C#N)(C#N)[C@H](c4c(F)cccc4F)[C@H]3C1CC2 (stereo partly specified)	x	-0.0057	7	i	1	x	x	x	x	x	x
COC(=O)c1cnn(-c2ccc(F)cc2F)c1/C=N/NC(=S)NC(C)(C)C	-0.23	7.8*	x	i	x	0.011	0.051*	0.031	0.017*	0.031	u
O=C(CNC(=O)/C(=C/c1ccccc1)NC(=O)c1ccc(Br)cc1)OCc1ccccc1	x	-6.9*	2	i	5	0.0078	0.0057	0.022*	0.0064	0.011*	0.009
CCCc1cc(=O)[nH]c(SCC(=O)NC2CCCc3ccccc32)n1 (stereo unspecified)	x	-0.28	x	i	x	x	x	x	x	x	x
COc1cccc(CN(C)C(=O)c2cc(COc3c(F)cccc3F)on2)c1	0.72	x	x	i	-2	0.007	0.0037	0.025*	u	0.014*	0.0089
C/C(=N\NC(=S)NCc1ccccc1)c1cccc(Br)c1	0.32	4.8*	x	i	7	0.016	0.017*	0.029	0.0084	0.018	0.011
NC(=O)Nc1ccc(C(=O)OCC(=O)Nc2cccc(S(=O)(=O)NC3=NCCCCC3)c2)cc1	x	-0.23	x	i	x	x	x	x	x	x	x
Cc1ccc(-n2c(C)cc(-c3csc(N)n3)c2C)cc1	x	-3.2*	52*	i	-2	0.0086	0.0063	0.035	u	0.019	0.012
Cc1noc(C)c1S(=O)(=O)Nc1ccc(C(=O)NC2CCCCCC2)cc1	0.56	-4.2*	5	x	3	u	0.0065	0.032	0.0079	0.022	0.011
Cc1ccc(S(=O)(=O)NC2=NCN(Cc3ccccc3)CN2)cc1	-0.31	-3.3*	20	i	5	0.0084	0.0061	0.033	0.0078	u	0.011
COC(=O)[C@@H](NC(=O)O[C@@H]1C(=O)c2ccc(OC)cc2O[C@H]1c1cccc(C(F)(F)F)c1)C(C)C	-0.61	5.6*	7	x	4	0.0064	0.011*	0.031	0.015*	u	0.013*
CCOC(=O)c1ccccc1NC1OC(=O)c2ccccc21 (stereo unspecified)	0.017	-3.9*	3	i	8	u	0.0079	0.03	u	0.021	u
Cc1ccc(NC(=O)c2cc([N+](=O)[O-])ccc2NCc2cccnc2)cc1	-0.57	-1.5	2	i	-3	x	x	x	x	x	x
Cc1cc(C)n(-c2nc3sc4c(c3c(=O)[nH]2)CCCC4)n1	2.1	42*	6	x	-32	0.0083	0.1*	0.098*	0.1*	0.089*	0.069*
CCOCCCNC(=S)NCCCNc1nc2ccc(C)cc2cc1C#N	-0.095	-1.1	x	i	-10	x	x	x	x	x	x
C=C(C)CNC(=S)N=Nc1c(O)[nH]c2ccc([N+](=O)[O-])cc12	0.4	14*	x	i	8	0.0076	0.021*	0.033	0.024*	0.027*	0.014*
Cc1ccc(NC(=S)Nc2ccc(F)cc2)c(C)c1	-0.78	-0.79	x	i	3	x	x	x	x	x	x
COc1ccc(OCC(O)CNC(=O)c2ccccc2)cc1 (stereo unspecified)	x	-0.78	x	i	x	x	x	x	x	x	x
COc1ccc(CNC(=S)N/N=C(\C)c2ccc(OC)cc2)cc1	x	2	x	i	x	x	x	x	x	x	x
S=c1[nH]c2cc3ccccc3cc2[nH]1	0.077	3.3*!	x	i	x	0.017	0.0076*	u	0.0091*	0.016	u
COc1cccc(-c2nn(-c3ccccc3)cc2/C=C(/NC(=O)c2ccccc2)C(=O)O)c1	x	0.43	x	i	x	x	x	x	x	x	x
CC(C)C(=O)N/N=C/c1ccc(OCc2ccccc2)cc1	x	-4.7*	4	x	6	0.0072	0.0051	0.03	0.0073	u	0.01
CCCc1nnc(NC(=O)OCC)s1	0.72	0.92	x	i	0	x	x	x	x	x	x
CC(C(=O)OCc1nnc(-c2ccccc2)o1)N1C(=O)C2CCCCC2C1=O (stereo unspecified)	x	-0.0073	x	i	1	x	x	x	x	x	x
SMILES	ROMK mod	KCC2 mod	Measles CPE	HSV augment	Arbovirus inh	KCC2 secondary	KCC2 bumet counter	KCC2 secondary2	HEK counter1	KCC2 retest ouab	HEK counter2
O=C(NC(=S)Nc1cccnc1)c1cccs1	-0.17	4.5	x	i	-1	x	x	x	x	x	x
O=C(COC(=O)c1cc(-c2ccccc2)nc2ccccc12)Nc1ccc2c(c1)OCO2	x	0.7	4	i	-2	x	x	x	x	x	x
C/C(=N\NC(=O)c1ccc(Cl)cc1)c1ccc(Br)s1	-0.8	x	3	i	-16	x	x	x	x	x	x
Cn1c(=O)c(=O)n(C)c2cc(S(=O)(=O)N3CCC(Cc4ccccc4)CC3)ccc21	-0.062	x	4	i	-13	x	x	x	x	x	x
Cc1ccc(C(=O)N2CCC3(CC2)Oc2ccc(F)cc2C(=O)C32CC(c3ccccc3)=NO2)s1 (stereo unspecified)	x	-0.72	x	i	x	x	x	x	x	x	x
COc1ccc(/C(C)=N/NC(=S)NCCc2ccccc2)cc1	-0.64	7.7*	x	i	4	0.011	0.016*	0.03	0.021*	u	u
Cc1ccc(-c2csc(NC(=O)CSc3nc4ccccc4c(=O)n3CCCN(C)C)n2)cc1	-1.8	1.5	x	i	-21	x	x	x	x	x	x
C/C(=N/NC(=S)Nc1cccc(C)c1)c1cccc([N+](=O)[O-])c1	-1.1	30*	x	i	18	0.0087	0.037*	u	0.037*	0.036*	0.027*
CC(=O)OC1COC(OC2C(O)C(C)OC(OC3C(OC4CCC5(C)C(CCC6(C)C5CC=C5C7CC(C)(C)CCC7(C(=O)O)CCC56C)C4(C)CO)OCC(O)C3O)C2O)C(O)C1OC(C)=O (stereo unspecified)	x	0.31	x	i	-20	x	x	x	x	x	x
C/C(=C\C(=O)c1ccc(Cl)s1)N(C)C	-0.51	3.8*	x	i	-1	0.011	0.014*	0.036	u	u	0.011
COc1ccc(OC)c(NC(=O)C(Sc2ccccc2)c2ccccc2)c1 (stereo unspecified)	x	x	7	i	-5	0.016	0.0036	0.03	0.007	0.016	0.0094
O=C(CSc1nc(-c2ccccc2)nc2ccccc12)Nc1cccc(C(=O)O)c1	2.2	7.4*	x	i	10	0.0063	0.014*	0.034	0.015*	0.025*	0.017*
COC(=O)Nc1[nH]ncc1[N+](=O)[O-]	x	0.16	x	i	3	x	x	x	x	x	x
O=C(O)c1cccnc1SCc1cccc(Cl)c1	0.1	-1.2	x	i	12	x	x	x	x	x	x
CCOc1ccc(C(CC(=O)O)NC(=O)C(Sc2ccccc2)c2ccccc2)cc1 (stereo unspecified)	0.58	-4*	x	i	4	0.0068	u	0.023*	0.0084	u	0.012
COc1cccc(-c2cc(C(=O)Nc3cc(OC)c(OC)c(OC)c3)no2)c1	x	-0.041	3	i	-13	x	x	x	x	x	x
CCCNC(=O)Cn1c(=O)/c(=C\c2ccc(-c3ccc([N+](=O)[O-])cc3)o2)s/c1=C\C(=O)C(C)(C)C	x	i	6	u	-6	x	x	x	x	x	x
